{"source": "PubChem BioAssay AID1626", "about": "(SRMLSC, 2009)", "note": "About 2,000 (0.91%) of roughly 220,000 compounds were called active. Not shown: some 2% with an inconclusive outcome. Cut-off read from the data, not from the text of the source: inconclusive = inhibition above about 80% without an active follow-up result; inactive = below that; test concentration not stated here. A selection follows. Potency and affinity values are given separately.", "data": [{"experiment": "M. tuberculosis H37Rv growth inhibitors, H37Rv strain (AID 1626);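 note: bacteria incubated seven days before Alamar blue readout; 0% = bacteria only wells and 100% = bacteria with antibiotic wells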", "settings": "active compounds read high, concentration not given here", "values": [{"smiles": "COCCn1c(SCC(=O)N2CC(=O)Nc3ccccc32)nc2ccccc2c1=O", "inhibition": "14.5% (inactive)"}, {"smiles": "CCc1ccc(-c2cc(C(F)(F)F)n3nc(C(=O)Nc4c(C)nn(Cc5ccccc5Cl)c4C)cc3n2)s1", "inhibition": "-4.86% (inactive)"}, {"smiles": "CCc1ccc(-c2cc(C(F)(F)F)n3nc(C(=O)Nc4c(C)nn(Cc5ccccc5C)c4C)cc3n2)s1", "inhibition": "2.87% (inactive)"}, {"smiles": "O=S(=O)(Nc1ccc(C(F)(F)F)cc1)c1cnc[nH]1", "inhibition": "-0.2% (inactive)"}, {"smiles": "CCOC(=O)C(C(=O)OCC)N(C#N)c1nc(C)cc(C)n1", "inhibition": "-14% (inactive)"}, {"smiles": "Cc1cccc(-c2nsc(SCC(=O)c3ccc(Cl)cc3)n2)c1", "inhibition": "94% (inactive)"}, {"smiles": "CCOC(=O)N1CCN(Cc2nc(-c3cccc(C)c3)no2)CC1", "inhibition": "-1.51% (inactive)"}, {"smiles": "CCOC(=O)CSc1nc(-c2ccc(OC)cc2)ns1", "inhibition": "57.1% (inactive)"}, {"smiles": "Cc1cccc(-c2nsc(SCC(=O)Nc3nccs3)n2)c1", "inhibition": "10.4% (inactive)"}, {"smiles": "CCOC(=O)CNC(=O)CSc1nnc(-c2cccc(C)c2)n1-c1ccc(OC)cc1", "inhibition": "3.71% (inactive)"}, {"smiles": "CCOC(=O)CSc1nc(-c2ccccc2)nc2ccccc12", "inhibition": "-6.27% (inactive)"}, {"smiles": "CCOC(=O)CNC(=O)CSc1nnc(-c2ccccc2)c(-c2ccccc2)n1", "inhibition": "-8.15% (inactive)"}, {"smiles": "CCOC(=O)CNC(=O)CSc1nnc(SCC(=O)NCC(=O)OCC)s1", "inhibition": "-11.7% (inactive)"}, {"smiles": "COc1ccc(C2=NOC(C(=O)N3CCN(c4ccccc4OC)CC3)C2)cc1", "note": "(stereo not drawn)", "inhibition": "10.3% (inactive)"}, {"smiles": "COc1ccc(NC(=O)COC(=O)Cc2ccc(Br)cc2)cc1", "inhibition": "15.8% (inactive)"}, {"smiles": "Cn1c2ccccc2c(=O)c2c(=O)n(Cc3ccco3)c(-c3ccc(C(C)(C)C)cc3)nc21", "inhibition": "50.6% (inactive)"}, {"smiles": "Cc1c(F)cccc1NC(=O)CCC(=O)O", "inhibition": "0.24% (inactive)"}, {"smiles": "O=C(c1cnc2sccn2c1=O)N1CCCc2ccccc21", "inhibition": "0.62% (inactive)"}, {"smiles": "CNC(=O)CSCCn1c(SCC(=O)NC)nc2ccccc2c1=O", "inhibition": "-1.73% (inactive)"}, {"smiles": "CC(=O)c1cccc(NC(=O)C(C)OC(=O)CNC(=O)c2ccc(C)s2)c1", "note": "(stereo not drawn)", "inhibition": "-1.06% (inactive)"}, {"smiles": "O=C(O)c1ccc(CSc2ncn[nH]2)cc1", "inhibition": "-5.36% (inactive)"}, {"smiles": "Clc1ccc(CSc2ncn[nH]2)cc1", "inhibition": "74.3% (inactive)"}, {"smiles": "Cc1ccc(C)c(N(C)S(=O)(=O)c2cccc3nsnc23)c1", "inhibition": "-5.61% (inactive)"}, {"smiles": "COc1cccc(NC(=S)N(Cc2ccccn2)Cc2ccccc2Cl)c1", "inhibition": "8.54% (inactive)"}, {"smiles": "CCn1c(=O)cc(NC2=NCC(C)CN2c2cccc(Cl)c2)n(C)c1=O", "note": "(stereo not drawn)", "inhibition": "-2.51% (inactive)"}, {"smiles": "Cc1ccc(OCC(=O)Nc2ccccc2F)cc1C", "inhibition": "2.33% (inactive)"}, {"smiles": "CCCCc1ccc(NC(=O)COc2ccc(C(=O)Nc3ccccc3C)cc2)cc1", "inhibition": "73.6% (inactive)"}, {"smiles": "O=C(N/N=C/c1ccccc1C(F)(F)F)c1ccc(O)cc1", "inhibition": "-4.67% (inactive)"}, {"smiles": "CCOc1ccc(/C=C/C2=NNC(=O)CC2)cc1", "inhibition": "-3.64% (inactive)"}, {"smiles": "CCCn1c(N2CCC(Cc3ccccc3)CC2)nc2c1c(=O)[nH]c(=O)n2C", "inhibition": "12.4% (inactive)"}, {"smiles": "CCCCn1c(N2CCC(Cc3ccccc3)CC2)nc2c1c(=O)[nH]c(=O)n2C", "inhibition": "46.5% (inactive)"}, {"smiles": "Oc1c(Br)cc(Cl)cc1C=Nc1ccc(N2CCOCC2)cc1", "inhibition": "7.51% (inactive)"}, {"smiles": "O=S(=O)(CCn1cccc1)CCn1cccc1", "inhibition": "8.4% (inactive)"}, {"smiles": "COc1cc(/C=N/NC(=O)c2c(-c3ccccc3)noc2C)cc(OC)c1OC", "inhibition": "-3.6% (inactive)"}, {"smiles": "COc1ccc(CNC(=O)COC(=O)CCc2nc3ccccc3c(=O)[nH]2)cc1", "inhibition": "5.36% (inactive)"}, {"smiles": "FC(F)(F)c1ccc(C2[C@H]3CN(CC4CCCCC4)[C@H](c4ccccc4)C34CC2(c2cccnc2)C4)cc1", "note": "(stereo partly drawn)", "inhibition": "19.8% (inactive)"}, {"smiles": "FC(F)(F)c1ccc(CN2C[C@@H]3C(c4ccc(C(F)(F)F)cc4)C4(c5cccnc5)CC3(C4)[C@H]2c2ccccc2)cc1", "note": "(stereo partly drawn)", "inhibition": "9.04% (inactive)"}, {"smiles": "FC(F)(F)c1ccc(CN2C[C@@H]3C(c4ccc(Cl)nc4)C4(c5ccccc5)CC3(C4)[C@H]2c2ccccc2)cc1", "note": "(stereo partly drawn)", "inhibition": "7.77% (inactive)"}, {"smiles": "CN1C[C@@H]2C(c3ccccc3)C3(c4cccnc4)CC2(C3)[C@H]1c1ccccc1", "note": "(stereo partly drawn)", "inhibition": "1.01% (inactive)"}, {"smiles": "c1ccc(C2[C@H]3CN(CC4CCCCC4)[C@H](c4ccccc4)C34CC2(c2ccccc2)C4)cc1", "note": "(stereo partly drawn)", "inhibition": "6.4% (inactive)"}, {"smiles": "CN1C[C@@H]2C(c3ccc(C(F)(F)F)cc3)C3(c4ccccc4)CC2(C3)[C@H]1c1ccccc1", "note": "(stereo partly drawn)", "inhibition": "2.02% (inactive)"}, {"smiles": "CCOC(=O)Cn1nc(C)n(-c2ccc(C(C)C)cc2)c1=O", "inhibition": "1.38% (inactive)"}, {"smiles": "CCCc1nc2c(sc3nc4c(cc32)COC(C)(C)C4)c(=O)n1CCN(C)C", "inhibition": "-6.58% (inactive)"}, {"smiles": "Cc1ccccc1Nc1c(-c2ccc(N3CCOCC3)cc2)nc2cnccn12", "inhibition": "-3.6% (inactive)"}, {"smiles": "CC(C)C[C@H](CO)Nc1nc(Nc2cccc(Cl)c2)c2ncn(C(C)C)c2n1", "inhibition": "28.8% (inactive)"}, {"smiles": "CC[C@H](CO)Nc1nc(Nc2cccc(Cl)c2)c2ncn(C(C)C)c2n1", "inhibition": "15.3% (inactive)"}, {"smiles": "CCN(CC)S(=O)(=O)c1cccc(C(=O)N[C@H](C(=O)NCc2ccc(Cl)cc2)C(C)C)c1", "inhibition": "6.08% (inactive)"}, {"smiles": "COc1cc(C(=O)NCC(C)C)c([N+](=O)[O-])cc1OC", "inhibition": "3.27% (inactive)"}, {"smiles": "CCCOc1ccc(Br)cc1CSC(=N)N", "inhibition": "-1.31% (inactive)"}, {"smiles": "CCCCOc1ccc(Br)cc1CSC(=N)N", "inhibition": "2.99% (inactive)"}, {"smiles": "O=C(Nc1nnc(C2=COCCO2)o1)c1ccc(S(=O)(=O)N2CCCC2)cc1", "inhibition": "-3.71% (inactive)"}, {"smiles": "N#CCCN(CCC#N)S(=O)(=O)c1ccc(C(=O)Nc2nnc(C3=COCCO3)o2)cc1", "inhibition": "-6.19% (inactive)"}, {"smiles": "O=C(Nc1nnc(C2=COCCO2)o1)c1ccc(S(=O)(=O)N2CCOCC2)cc1", "inhibition": "7.6% (inactive)"}, {"smiles": "O=C(NCc1ccccc1)c1ccc2c(c1)OCCO2", "inhibition": "-7.22% (inactive)"}, {"smiles": "CC(=O)Nc1nnc(C2=COCCO2)o1", "inhibition": "0.04% (inactive)"}, {"smiles": "CCCCC(=O)Nc1nnc(C2=COCCO2)o1", "inhibition": "2.42% (inactive)"}, {"smiles": "CCCC(=O)Nc1nnc(-c2ccc3c(c2)OCCO3)o1", "inhibition": "57.4% (inactive)"}, {"smiles": "O=C(Nc1nnc(C2=COCCO2)o1)c1ccc(S(=O)(=O)N2CCCCC2)cc1", "inhibition": "78.6% (inactive)"}]}]}
